In the library only some 7.4% were active in any assay of this set; here they are far more common.
3T3 cytotox – NIH 3T3 cell cytotoxicity; NIH 3T3 viability, CellTiter-Glo ATP luminescence, 48-72 h; Potency, µM (series often up to 96.7 µM), usual class: inhibitors; hit rate 4.3% among 94,000; further: nearly all actives have a fitted effect of over 55% in size
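First NIH 3T3 cells are plated at 400 cells/well; next compound is pinned in; then plates incubate 48 or 72 hr at 37 °C; finally CellTiter-Glo is added and luminescence read after 10 min.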
Luciferase inh – Photinus pyralis luciferase inhibition; purified P. pyralis luciferase, luminescence, biochemical; P08659; hit rate 2.5% among 76,000; Potency, µM (titrated, usually from 115 µM), most hits filed as inhibitors; further: nearly all actives have a fitted effect of over 65% in size
Target sequence (P08659 whole entry, looked up): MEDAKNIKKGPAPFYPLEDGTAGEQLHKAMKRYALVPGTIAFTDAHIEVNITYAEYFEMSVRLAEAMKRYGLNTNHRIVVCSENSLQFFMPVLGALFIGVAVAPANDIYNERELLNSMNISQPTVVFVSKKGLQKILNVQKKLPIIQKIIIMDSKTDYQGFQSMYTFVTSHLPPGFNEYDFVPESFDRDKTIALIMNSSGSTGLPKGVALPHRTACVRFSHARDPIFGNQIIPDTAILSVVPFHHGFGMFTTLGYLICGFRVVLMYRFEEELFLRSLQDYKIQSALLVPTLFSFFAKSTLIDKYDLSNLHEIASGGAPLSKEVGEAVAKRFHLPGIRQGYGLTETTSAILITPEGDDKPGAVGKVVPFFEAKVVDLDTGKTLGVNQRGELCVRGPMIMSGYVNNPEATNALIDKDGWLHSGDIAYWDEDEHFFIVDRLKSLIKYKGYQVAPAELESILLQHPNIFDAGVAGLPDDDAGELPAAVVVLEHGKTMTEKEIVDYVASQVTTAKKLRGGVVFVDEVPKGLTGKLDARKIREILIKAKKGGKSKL
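Purified P. pyralis luciferase (10nM final) in 50mM Tris acetate pH 7.5, 10mM Mg acetate, 0.01% Tween-20, 0.05% BSA with 10uM D-luciferin and 10uM ATP. Compounds titrated qHTS. Luminescence imaged on CCD.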
NPR1 antag – human Npr1 receptor antagonism; P16066; HEK293 hNpr1 GloSensor cGMP, ANP-stimulated luminescence; Potency, µM (highest dose often 46.3 µM), actives largely listed as inhibitors; hit rate 1.6% among 76,000; AID 1347048; calls by dose curve; further: nearly all actives have a fitted effect of over 60% in size
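Compound pre-incubated 30 min at room temperature on GloSensor-loaded HEK293 cells stably carrying hNpr1 and the pGS-40F cGMP biosensor. Stimulation uses hNppA at 0.1 nM final; luminescence is taken at baseline and 20 min post-agonist.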
HEK293 viab – reduces viability of HEK-293 SNCA reporter cells. AID 1671193. hit rate 0.12% among 150,000. Potency, µM (top dose mostly 57.1 µM), usual class: cytotoxic. HEK-293-SNCA-luc viability, GF-AFC fluorescence, 24 h; further: nearly all actives have a fitted effect of over 30% in size
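HEK-293-SNCA-luc cells (1500/well) plated 24 h, then exposed 24 h to a dilution series; GF-AFC added 30 min at 37C, fluorescence 405/540 nm; normalised to medium-only and DMSO wells, Hill fit.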
HEK cytotox – HEK 293 cell cytotoxicity; Potency, µM (top dose mostly 115 µM), usual class: inhibitors; AID 1345083; hit rate 6.6% among 94,000; HEK 293 viability, ATP luminescence (CellTiter-Glo), 48-72 h; further: nearly all actives have a fitted effect of over 60% in size
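HEK 293 cells at 250 cells/well were exposed to compounds by pintool transfer for 48 or 72 hr at 37 degree Celsius, 5% CO2. Viability was read as ATP-coupled luminescence with CellTiter-Glo after 10 min at room temperature.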
SNCA expr inhib – SNCA gene expression inhibition; HEK-293 SNCA-luciferase knock-in, luminescence, 24 h; Potency, µM (titrated, usually from 57.2 µM), most hits filed as inhibitors; hit rate 0.17% among 140,000; AID 1671194; further: nearly all actives have a fitted effect of over 45% in size
NPR1 antag cnf – hNpr1 antagonism, confirmation assay | shares compounds with NPR1 antag | HEK293 hNpr1 cGMP GloSensor luminescence, ANP-stimulated | Potency, µM (top dose mostly 57.6 µM), most hits filed as inhibitors | hit rate 76% among 1,400 | AID 1347044; calls by dose curve; further: nearly all actives have a fitted effect of over 70% in size
NPR2 antag – hNpr2 antagonism, selectivity versus Npr1 | AID 1347046 | shares compounds with NPR1 antag | HEK293 hNpr2 GloSensor cGMP luminescence, CNP-stimulated | hit rate 67% among 1,400 | Potency, µM (top dose mostly 57.6 µM), actives largely listed as inhibitors; calls by dose curve; further: nearly all actives have a fitted effect of over 70% in size
FLuc counter – FLuc enzyme inhibition, Npr1 counter-screen. shares compounds with NPR1 antag. purified FLuc enzyme, luminescence, Km substrate. Potency, µM (series often up to 57.6 µM), hits mostly inhibitors. hit rate 0.7% among 1,400. AID 1347047
GloSensor cGMP – reduces cGMP signal in GloSensor control cells. shares compounds with NPR1 antag. HEK293 GloSensor cGMP, SNP-stimulated, luminescence. Potency, µM (doses to about 57.6 µM), most hits filed as inhibitors. hit rate 69% among 1,400. AID 1347051; calls by dose curve; further: nearly all actives have a fitted effect of over 70% in size
Numbers stand for hits; . = inactive; ? = inconclusive; / = no result given; ! = not active in a repeat; [ ] = another dose, or the depositor's remark. Unless noted, the call rests on the fitted dose curve; in most records, active means well fitted curve in the direction sought with a large enough effect; inconclusive means small, poorly fitted or top-dose-only effect, or another doubt; inactive means no such curve, though single readings can be large; an effect the other way counts as inactive or inconclusive.

SMILES	3T3 cytotox	Luciferase inh	NPR1 antag	HEK293 viab	HEK cytotox	SNCA expr inhib	NPR1 antag cnf	NPR2 antag	FLuc counter	GloSensor cGMP
COCCCNC(=O)c1nc2sccn2c1-c1ccccc1	.	/	/	.	.	.	/	/	/	/
CC(C)(C)c1nnc([C@H]2CCN(C(=O)C3CC3)C2)o1	.	.	.	.	.	.	/	/	/	/
CC1Oc2ccc(NC(=O)Cc3ccc(F)cc3)cc2CN(Cc2ccccc2F)C1=O (stereo not given)	?	?	.	.	?	.	/	/	/	/
Cc1ccc(OCCC2CCN(C(=O)Cc3cccnc3)C2)cc1 (stereo not given)	.	.	?	.	?	.	?	?	.	?
O=C(C1CCCC1)N1CCC(CCOc2ccc(F)cc2)C1 (stereo not given)	?	.	?	.	?	.	?	?	.	22µM
COc1ccccc1-c1cnc(Nc2ccccc2)c2c1CCO2	?	.	.	.	?	.	/	/	/	/
CN(C(=O)c1ccc2c(c1)NC(C)(COc1cccnc1)CO2)c1ccccc1 (stereo not given)	.	.	3.2µM	.	?	?	3.5µM	5µM	.	3.1µM
CCCC(=O)N1CCC2(CC1)CC(N(Cc1ccc(F)cc1)C1CC1)CCO2 (stereo not given)	.	.	.	.	?	.	.	.	.	.
COc1ccc(C(=O)N[C@H]2C[C@@H](Cc3cc(CN(C)C)on3)C2(C)C)cc1	.	.	.	.	.	.	/	/	/	/
COc1ccc(CC(=O)NC2CCN(c3cc(-c4ccc(Cl)cc4)[nH]n3)CC2)cc1OC	?	.	17.8µM	.	39.8µM	.	24.3µM	21.7µM	.	24.3µM
O=C(C1CC(=O)N(c2n[nH]c3ccccc23)C1)N1CCC(c2noc3cc(F)ccc23)CC1 (stereo not given)	14µM	.	?	.	13µM	?	27µM	?	.	27µM
O=C1CN(S(=O)(=O)c2ccc(F)cc2)CC(O)CN1CCCc1ccccc1 (stereo not given)	.	/	/	/	?	/	/	/	/	/
CC(C)c1noc(-c2ccn3c(CNC(=O)c4ccc(N(C)C)cc4)nnc3c2)n1	.	.	.	?	.	.	/	/	/	/
O=C(c1ccccc1)N1CCC2(C1)C(=NC1CCCCC1)NC(=O)N2c1cc(F)cc(F)c1 (stereo not given)	.	/	/	.	.	.	/	/	/	/
CC(C)(C)c1ccc(-c2cc(C[C@H]3CNCC[C@H]3CC(=O)Nc3ccccc3)no2)cc1	?	.	.	.	?	.	/	/	/	/
CN(C)C(=O)c1nc(-c2cccc(C(F)(F)F)c2)c2ccccn12	?	.	.	.	?	.	/	/	/	/
COc1ccc(C(=O)N2CCC(Cc3nc(-c4ccc(F)cc4)no3)CC2)c(C)c1	?	.	1.41µM	.	?	.	1.53µM	2.17µM	.	1.72µM
Cc1cnc(C2CN(C(=O)C(C)Oc3ccccc3)C2)n1Cc1cccnc1 (stereo not given)	.	/	/	.	.	.	/	/	/	/
CCCNC(=O)c1cc(-c2ccc(F)cc2)cn1C	.	.	?	.	.	.	.	.	.	.
Cn1ncc2c(C(=O)NCCCc3ccccc3)cc(-c3ccccc3F)nc21	.	/	/	/	?	/	/	/	/	/
Cc1ccccc1OCC(=O)NC1CCN(c2cc(-c3ccccc3)[nH]n2)CC1	?	.	11.2µM	.	25.1µM	?	15.3µM	21.7µM	.	10.9µM
CNC(=O)c1cc(C2CC2)nc2c1c(C1CCCN1C(=O)c1ccccc1F)nn2C (stereo not given)	.	/	/	/	.	/	/	/	/	/
CN(C/C=C/c1ccccc1)c1cc(C2CC(O)C2)nc(N)n1 (stereo not given)	.	.	13µM	?	?	?	22µM	17µM	.	24µM
O=c1[nH]c(C2CCN(Cc3ccc(-c4cccnc4)cc3)CC2)nc2ccc(F)cc12	5.6µM!	.	?	.	?	.	19µM	19µM	.	17µM
O=C(Nc1ccccc1)N1Cc2[nH]cnc2C[C@H]1c1nc(-c2ccc3ccccc3c2)no1	.	.	.	.	.	.	/	/	/	/
SMILES	3T3 cytotox	Luciferase inh	NPR1 antag	HEK293 viab	HEK cytotox	SNCA expr inhib	NPR1 antag cnf	NPR2 antag	FLuc counter	GloSensor cGMP
O=C(Nc1ccccc1)N1CCC(C(=O)N2CCCC(c3nc4ncccc4[nH]3)C2)CC1 (stereo not given)	.	/	/	.	.	?	/	/	/	/
O=C(c1cc(F)ccc1F)N1CCC(Cc2nc(-c3ccc(F)cc3)no2)CC1	?	.	3.2µM	.	?	?	3.1µM	4.8µM	.	3.1µM
CC(O)(C(=O)O)C1CCC2(C)C1CCC1(C)C2CCC2C3(C)CCC(O)C(C)(COC4OC(CO)C(O)C(O)C4O)C3CCC21C (stereo not given)	/	/	/	.	/	/	/	/	/	/
O=c1cc(-c2cccnc2)oc2c(NCC3CCOCC3)nccc12	?	.	.	.	.	.	/	/	/	/
CC(C)c1nc2c(c(-c3ccc(O)cc3)n1)CCN(C(=O)c1ccccc1)CC2	.	/	/	?	.	.	/	/	/	/
O=C(c1ccc(F)c(F)c1)N1CCC(n2cc(-c3nc(-c4ccccc4)no3)nn2)CC1	?	.	11.2µM	.	?	.	24.3µM	24.3µM	.	21.7µM
O=C(NCc1ccc(F)cc1)c1cc(-c2ccsc2)c2nncn2n1	.	/	/	.	?	.	/	/	/	/
CC(C)c1noc(-c2cn(C3CCN(C(=O)c4ccc(OC(F)(F)F)cc4)C3)nn2)n1 (stereo not given)	?	.	14µM	.	?	?	14µM	19µM	.	15µM
COc1cccc(-c2noc(CC3CCN(C(=O)CCCc4ccccc4)CC3)n2)c1	?	.	?	.	?	?	?	?	.	31µM
Cc1nc(CN(C)C(=O)c2cc(Cn3c(C)nc4ccccc43)on2)cs1	?	.	10µM	.	?	.	19µM	17µM	.	14µM
Cc1noc(C)c1C(=O)NC1CCN(c2ccc3nnc(C4CC4)n3n2)C1 (stereo not given)	.	/	/	/	.	/	/	/	/	/
Cc1cc(C)cc(-c2ccc(CN3CCCC(NC(=O)c4ccc(Cl)nc4)C3)cc2)c1 (stereo not given)	.	/	/	.[12.5 µM]	?	.	/	/	/	/
COc1ccc(-c2cc(C[C@@H]3C[C@H](NCc4ccncc4)C3(C)C)no2)cc1	?	.	22µM	.	?	.	20µM	28µM	.	20µM
COc1ccccc1Nc1ncc2c(n1)CN(C(=O)c1cccc(N(C)C)c1)CCN2	.	.	22µM	.	79µM	.	31µM	35µM	.	25µM
COc1cccc(-c2ccc(CN3CCCC(c4nc5ccc(C)cc5c(=O)[nH]4)C3)cc2)c1 (stereo not given)	28µM!	.	11µM	.	25µM	?	17µM	22µM	.	17µM
